Source: PubChem BioAssay (Tox21)
Records with an inconclusive call do not appear. Calls of active or inactive are those of the source. Unless noted, the call rests on the fitted dose curve.

How the values were obtained:
[1] = Nuclear factor erythroid 2-related factor 2/antioxidant responsive element (Nrf2/ARE) small molecule agonists: luciferase reporter gene qHTS assay in human keratinocytes (AID 1919969); further: nearly all actives have a fitted effect of over 35% in size
[2] = target: Gonadotropin-releasing hormone receptor (Homo sapiens) (UniProt P30968); assay: Human gonadotropin-releasing hormone receptor (GnRHR) small molecule agonists, calcium flux assay in GnRHR-HEK293 cells (AID 1920063); further: nearly all actives have a fitted effect of over 35% in size
Sequence of Gonadotropin-releasing hormone receptor (Homo sapiens) (P30968 whole entry, looked up): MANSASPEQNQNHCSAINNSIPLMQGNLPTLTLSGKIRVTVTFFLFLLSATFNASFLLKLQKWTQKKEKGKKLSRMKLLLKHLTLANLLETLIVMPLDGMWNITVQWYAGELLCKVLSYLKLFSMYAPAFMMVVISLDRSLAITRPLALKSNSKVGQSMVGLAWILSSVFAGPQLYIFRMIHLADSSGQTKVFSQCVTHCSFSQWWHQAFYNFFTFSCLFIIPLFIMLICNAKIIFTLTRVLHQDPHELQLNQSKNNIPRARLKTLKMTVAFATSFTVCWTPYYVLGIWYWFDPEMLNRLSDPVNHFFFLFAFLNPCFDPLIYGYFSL
How it was run: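 Intracellular calcium rise is the read-out: engineered human GnRHR HEK293 cells, dye-loaded, are exposed to DMSO-dissolved compounds and fluorescence at Ex/Em 480/540 is tracked for 3 min.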

[3] = target: KiSS-1 receptor (Homo sapiens) (UniProt Q969F8); assay: Human kisspeptin (KISS1R) small molecule agonists, calcium flux assay in KISS1R-HEK293 cells (AID 1920064; active means well fitted activation curve with a large enough effect in the repeat runs)
Sequence of KiSS-1 receptor (Homo sapiens) (Q969F8 whole entry, looked up): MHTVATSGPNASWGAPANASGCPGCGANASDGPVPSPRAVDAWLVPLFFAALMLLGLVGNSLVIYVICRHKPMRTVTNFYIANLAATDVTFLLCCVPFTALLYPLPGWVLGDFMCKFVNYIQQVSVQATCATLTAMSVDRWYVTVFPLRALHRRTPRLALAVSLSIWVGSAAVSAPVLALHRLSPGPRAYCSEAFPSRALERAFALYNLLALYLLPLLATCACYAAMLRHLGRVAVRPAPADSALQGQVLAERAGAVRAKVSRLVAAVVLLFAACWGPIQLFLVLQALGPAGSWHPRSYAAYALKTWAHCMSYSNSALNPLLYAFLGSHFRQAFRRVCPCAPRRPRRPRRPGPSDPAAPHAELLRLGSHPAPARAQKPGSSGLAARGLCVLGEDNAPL
How it was run: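 Concentration-response testing used 15 concentrations in triplicate on human KISS1R-expressing HEK293 cells. Calcium-dependent fluorescence (Ex/Em 480/540) was followed kinetically for 3 min after compound transfer.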

[4] = G protein-coupled receptor (GPCR) small molecule agonists, calcium flux assay: HEK293 wild type cell line counter screen (AID 1920065)
How it was run: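 Fluorescence intensity signals activation. After overnight (18 h) culture and a 1 h calcium dye load at 37 C, compounds are added by pin tool and the plate read at 480/540 nm for 3 min in 1 s steps.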

[5] = p53 small molecule agonists, cell-based qHTS assay with human liver microsomes (AID 1963577);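 further: p53 response element beta-lactamase reporter cells with liver microsomes plus NADPH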
How it was run: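 Reporter activation was measured by LiveBLAzer fluorescence intensity in p53RE-bla cells, which had been exposed to compounds for 16 h at 37 C alongside 0.5 mg/mL human liver microsomes and 0.5 mg/mL NADPH (final concentrations).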

[6] = p53 small molecule agonists, cell-based qHTS assay with rat liver microsomes (AID 1963578)
How it was run: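 Compound in DMSO added to p53RE-bla cells 5 h post-plating; rat microsomes/NADPH 0.5 mg/mL final; 16 h, 37 C; LiveBLAzer 2 h RT.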

[7] = p53 small molecule agonists, cell-based qHTS assay with human liver microsomes: qHTS cell viability counter screen (AID 1963579); further: nearly all actives have a fitted effect of over 45% in size
How it was run: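 HLM-supplemented (0.5 mg/mL final) and NADPH-supplemented (0.5 mg/mL final) p53RE-bla cultures, 4,000 cells per well, were dosed with compounds in DMSO for 16 h at 37 C; luminescent ATP detection (CellTiter-Glo, 30 min, room temperature) quantified surviving cells.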

[8] = p53 small molecule agonists, cell-based qHTS assay with rat liver microsomes: qHTS cell viability counter screen (AID 1963580); further: nearly all actives have a fitted effect of over 45% in size
How it was run: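 Rat liver microsome (0.5 mg/mL final) and NADPH (0.5 mg/mL final) co-incubation with compounds for 16 h at 37 C on HCT-116 p53RE-bla cells; cytotoxicity taken from intracellular ATP luminescence.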

[9] = p53 small molecule agonists, cell-based qHTS assay: qHTS cell viability counter screen (AID 1963581); further: nearly all actives have a fitted effect of over 45% in size
How it was run: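 Luminescence from CellTiter-Glo, reflecting ATP content, serves as the cytotoxicity measure; it is taken after the 2 h reporter substrate step in HCT-116 p53RE-bla cells dosed for 16 h at 37 C.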

[10] = p53 small molecule agonists, cell-based qHTS assay (AID 1963582; active means well fitted activation curve with a large enough effect in the signal ratio in the repeat runs, not every such curve was filed as active; the % refers to the signal ratio)
How it was run: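 After plating, p53RE-bla cells sat 5 h in the incubator; compounds or DMSO vehicle were pinned in; a 16 h incubation at 37 C followed; FRET substrate was added and, 2 h later at RT, fluorescence was measured.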

[11] = cAMP Responsive Elements (CRE) small molecule agonists, cell-based qHTS assay (AID 1963590)
How it was run: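 Compound exposure lasted 3 h at 37 C/5% CO2 in CRE-bla HEK 293T cells grown in assay medium with 10% dialyzed FBS and 25 mM HEPES. Reporter signal came from LiveBLAzer B/G FRET substrate, 2 h, room temperature.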

[12] = cAMP Responsive Elements (CRE) small molecule antagonists, cell-based qHTS assay (AID 1963591; active means well fitted inhibition curve with a large enough effect in the signal ratio in the repeat runs, not every such curve was filed as active; the % refers to the signal ratio)
How it was run: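 Stimulation used NKH477 at a final 0.25 uM for 3 h in compound-treated CRE-bla HEK293T cells, seeded 18 h beforehand. Reporter activity was measured with LiveBLAzer B/G FRET substrate after 2 h at room temperature.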

[13] = target: Beta-2 adrenergic receptor (Homo sapiens) (UniProt P07550); assay: Adrenergic beta2 receptor (ADRB2) small molecule antagonists, cell-based qHTS assay (AID 1963592); further: series mostly up to about 92 µM; nearly all actives have a fitted effect of over 50% in size
Sequence of Beta-2 adrenergic receptor (Homo sapiens) (P07550 whole entry, looked up): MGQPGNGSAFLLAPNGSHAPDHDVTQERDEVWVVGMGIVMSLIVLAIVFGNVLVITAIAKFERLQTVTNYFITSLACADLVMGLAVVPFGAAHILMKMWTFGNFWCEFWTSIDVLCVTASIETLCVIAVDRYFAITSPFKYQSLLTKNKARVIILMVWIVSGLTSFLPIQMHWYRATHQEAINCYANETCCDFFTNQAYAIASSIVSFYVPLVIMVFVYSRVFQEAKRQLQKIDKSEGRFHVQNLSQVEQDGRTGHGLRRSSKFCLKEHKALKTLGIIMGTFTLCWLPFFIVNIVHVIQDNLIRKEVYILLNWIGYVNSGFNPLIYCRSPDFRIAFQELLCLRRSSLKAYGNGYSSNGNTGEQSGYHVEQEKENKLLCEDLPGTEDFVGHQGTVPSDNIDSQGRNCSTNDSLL
How it was run: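 Assay format: CHO-ADRB2 cells, 18-20hr seeding at 37C/5% CO2, then compound plus 1nM isoproterenol agonist mix for 0.5hr RT. Homogeneous time-resolved fluorescence cAMP detection after 1hr, expressed as 665/615 nm ratio.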

[14] = target: Beta-2 adrenergic receptor (Homo sapiens) (UniProt P07550); assay: Adrenergic beta2 receptor (ADRB2) small molecule agonists, cell-based qHTS assay (AID 1963593);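 further: CHO cells stably overexpressing human ADRB2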
How it was run: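 CHO cells stably over-expressing ADRB2 were plated overnight at 37C, then dosed with compounds plus a stimulation mix containing 100uM IBMX and 25uM Ro-20-1724 for 0.5hr at room temperature. cAMP was measured by HTRF competition, 1hr.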

[15] = target: D(2) dopamine receptor (Homo sapiens) (UniProt P14416); assay: Dopamine D2 receptor (DRD2) small molecule agonists, cell-based qHTS assay (AID 1963594); further: nearly all actives have a fitted effect of over 35% in size
Sequence of D(2) dopamine receptor (Homo sapiens) (P14416 whole entry, looked up): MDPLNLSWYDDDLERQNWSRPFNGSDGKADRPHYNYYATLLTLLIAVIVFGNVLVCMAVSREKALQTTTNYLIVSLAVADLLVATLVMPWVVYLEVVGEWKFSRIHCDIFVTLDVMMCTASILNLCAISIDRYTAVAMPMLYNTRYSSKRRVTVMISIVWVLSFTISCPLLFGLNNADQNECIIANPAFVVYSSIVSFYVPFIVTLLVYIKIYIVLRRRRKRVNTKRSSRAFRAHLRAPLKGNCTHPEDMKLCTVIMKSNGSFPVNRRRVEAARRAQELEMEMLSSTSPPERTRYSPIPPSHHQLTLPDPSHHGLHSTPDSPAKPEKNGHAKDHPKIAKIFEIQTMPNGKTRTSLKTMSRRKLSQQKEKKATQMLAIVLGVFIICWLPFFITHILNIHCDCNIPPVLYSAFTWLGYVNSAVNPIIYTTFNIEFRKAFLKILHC
How it was run: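 cAMP accumulation in DRD2-HEK293 cells measured by HTRF after 1 h detection; compounds added 10 min before NKH477 (200nM […]) forskolin-analogue stimulation, 30 min at room temperature, with Ro20-1724 present at 0.1 mM final.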

[16] = target: D(2) dopamine receptor (Homo sapiens) (UniProt P14416); assay: Dopamine D2 receptor (DRD2) small molecule antagonists, cell-based qHTS assay (AID 1963595; active means well fitted inhibition curve with a large enough effect in the signal ratio in the repeat runs, with a control signal flat; the % refers to the signal ratio)
How it was run: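 In this cell-based antagonist screen, compounds act for 10 min at room temperature before a 30 min challenge with 12 nM quinpirole and 200 nM NKH477. cAMP is quantified by HTRF competition in DRD2-HEK293 cells containing 0.1 mM Ro20-1724.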

[17] = target: 5-hydroxytryptamine receptor 2A (Homo sapiens) (UniProt P28223); assay: 5-hydroxytryptamine receptor 2A (HTR2A) small molecule agonists, cell-based qHTS assay (AID 1963587); further: nearly all actives have a fitted effect of over 30% in size
Sequence of 5-hydroxytryptamine receptor 2A (Homo sapiens) (P28223 whole entry, looked up): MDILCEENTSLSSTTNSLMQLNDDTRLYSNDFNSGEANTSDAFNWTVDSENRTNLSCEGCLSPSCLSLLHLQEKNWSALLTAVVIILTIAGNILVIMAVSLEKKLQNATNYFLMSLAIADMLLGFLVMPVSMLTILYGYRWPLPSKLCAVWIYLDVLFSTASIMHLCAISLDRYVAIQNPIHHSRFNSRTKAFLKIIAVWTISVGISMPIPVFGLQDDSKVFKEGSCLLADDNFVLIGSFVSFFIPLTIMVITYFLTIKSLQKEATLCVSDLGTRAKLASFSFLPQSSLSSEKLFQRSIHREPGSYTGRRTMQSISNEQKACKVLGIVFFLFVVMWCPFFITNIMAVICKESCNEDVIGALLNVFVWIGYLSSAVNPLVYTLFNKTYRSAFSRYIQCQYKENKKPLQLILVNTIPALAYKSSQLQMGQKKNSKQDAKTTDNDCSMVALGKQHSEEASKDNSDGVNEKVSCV
How it was run: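 Kinetic calcium-flux fluorescence (2 min, 1 sec intervals) after compound addition in agonist mode. HTR2A-CHO cells were cultured 18 h, then dye-loaded 1 h at 37 C.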

[18] = target: Muscarinic acetylcholine receptor M1 (Homo sapiens) (UniProt P11229); assay: Cholinergic receptor muscarinic 1 (CHRM1) small molecule antagonists, cell-based qHTS assay (AID 1963588); further: nearly all actives have a fitted effect of over 40% in size
Sequence of Muscarinic acetylcholine receptor M1 (Homo sapiens) (P11229 whole entry, looked up): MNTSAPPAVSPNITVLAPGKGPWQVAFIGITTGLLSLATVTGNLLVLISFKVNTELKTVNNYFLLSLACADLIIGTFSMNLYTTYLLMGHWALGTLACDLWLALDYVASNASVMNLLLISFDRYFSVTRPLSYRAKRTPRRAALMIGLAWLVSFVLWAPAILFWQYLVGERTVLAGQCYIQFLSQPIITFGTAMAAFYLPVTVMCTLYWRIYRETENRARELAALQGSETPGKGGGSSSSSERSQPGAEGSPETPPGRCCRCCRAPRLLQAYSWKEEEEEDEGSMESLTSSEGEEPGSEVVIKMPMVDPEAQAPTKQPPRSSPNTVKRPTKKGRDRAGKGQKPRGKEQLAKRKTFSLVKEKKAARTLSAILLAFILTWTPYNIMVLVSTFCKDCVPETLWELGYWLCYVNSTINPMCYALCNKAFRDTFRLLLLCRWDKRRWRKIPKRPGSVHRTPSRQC
How it was run: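 Compounds were tested at 15 concentrations in three independent runs. Dye-loaded CHRM1-CHO cells were exposed 5 min at room temperature before stimulation by acetylcholine added at 50nM. Intracellular calcium was read kinetically on FDSS for 3 min.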

[19] = target: 5-hydroxytryptamine receptor 2A (Homo sapiens) (UniProt P28223); assay: 5-hydroxytryptamine receptor 2A (HTR2A) small molecule antagonists, cell-based qHTS assay (AID 1963586); further: nearly all actives have a fitted effect of over 45% in size
How it was run: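 CHO cells stably expressing human HTR2A were plated for 18 h at 37 C, then loaded with calcium dye for 1 h. Compounds were preincubated 5 min at room temperature before DOI (4 nM solution) was added. Kinetic fluorescence was read for 3 min.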

[20] = target: Muscarinic acetylcholine receptor M1 (Homo sapiens) (UniProt P11229); assay: Cholinergic receptor muscarinic 1 (CHRM1) small molecule agonists, cell-based qHTS assay (AID 1963589); further: nearly all actives have a fitted effect of over 35% in size
How it was run: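 Fluorescent calcium dye reports M1 activation in stably transfected CHO cells. Compounds, 15 concentrations, added after 1 h dye loading at 37 C; kinetic reading at 1 sec intervals.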

Measured: Potency

C=CC(N)=O
not listed: [17] | [18] | [19] | [20]
inactive: all other assays above

C=CC#N
not listed: [14] | [19] | [20]
inactive: all other assays above

Cl/C=C/Cl
not listed: [6] | [8] | [9]
inactive: all other assays above

CC1(C)[C@H](C(=O)O[C@H](C#N)c2cccc(Oc3ccccc3)c2)[C@@H]1C=C(Br)Br
not listed: [7] | [12] | [14] | [16]
inactive: all other assays above

O=NN1CCCCCCC1
not listed: [17]
inactive: all other assays above

CC(Cl)CCl (stereo not drawn)
not listed: [10] | [14]
inactive: all other assays above
